# Tests used:
# Settings in all cases: concentration: 1 μM, replicates: in singlicate; n = 1
# [1] = tested on: SRPK1
# [2] = tested on: SRPK2
# [3] = tested on: SRPK3
# [4] = tested on: STK16
# [5] = tested on: STK33
# [6] = tested on: STK35
# [7] = tested on: STK36
# [8] = tested on: STK39
# [9] = tested on: SYK
# [10] = tested on: SgK110
# 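Also: KINOMEscan kinase panel screen.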
SMILES,%Inh [1] [%],%Inh [2] [%],%Inh [3] [%],%Inh [4] [%],%Inh [5] [%],%Inh [6] [%],%Inh [7] [%],%Inh [8] [%],%Inh [9] [%],%Inh [10] [%]
COc1cccc(-n2cnc3c(N)ncnc32)c1 [SKF-97416],2,6,0,16,12,0,0,29,4,0
COc1cc2ncn(-c3cc(OCc4ccncc4)c(C(N)=O)s3)c2cc1OC [GSK336313],23,0,0,25,0,0,0,4,26,0
CCC(=O)c1c(-c2ccccc2)c2cc(Cl)ccc2c(=O)n1Cc1cc(C(=O)NC2CC2)n(C)n1,0,19,0,6,0,51,0,13,0,11
CCCC(=O)Nc1n[nH]c2ncc(-c3cccc4ccccc34)cc12 [SB-642057],16,0,0,24,0,4,0,6,0,0
O=C1NC(=O)C(c2ccccc2)=C1Nc1cccc(O)c1 [SB-390534],20,7,0,0,4,2,0,4,6,0
O=C(NCCNc1ccnc(Nc2ccc(F)cc2)n1)Nc1ccc2c(c1)OCO2 [GSK1379882],17,24,0,23,0,0,0,12,0,0
Cl.NS(=O)(=O)c1cccc(Nc2cc(-c3ccc(F)cc3)n[nH]2)c1 [GW824645],0,0,2,18,0,0,0,0,3,0
O=C(Nc1n[nH]c2nc(-c3ccccc3)c(Br)cc12)C1CC1 [SB-708998],36,0,17,0,14,0,38,4,13,13
COC(=O)c1c(-c2ccccc2)c2cc(Br)ccc2c(=O)n1Cc1ccc(S(C)(=O)=O)cc1,0,0,1,38,2,0,10,2,0,6
CCS(=O)c1ccc(-c2coc3ccc(-c4nnc(C)o4)cc23)cc1 (centres unmarked),0,0,5,22,0,0,2,28,13,5
FC(F)(F)c1ccc(-c2ncn(CCCN3CCOCC3)c2-c2ccncc2)cc1 [SB-217780],0,6,6,9,0,0,10,19,0,0
COC(=O)c1c(-c2ccccc2)c2cc(Br)ccc2c(=O)n1Cc1ccc(NC(=O)CCC(=O)O)cc1,0,10,20,15,0,0,8,14,0,0
O=C(Nc1ccc2c(c1)OCO2)NC1CCN(c2ccnc(NCc3ccc(F)cc3)n2)CC1 [GSK1379859],28,0,0,7,0,0,0,0,16,0
COc1cc(Nc2ccnc3ccc(C(F)(F)F)cc23)cc(OC)c1OC [GW577382],0,0,0,0,15,0,0,16,37,0
COc1cccc(C2=C(N(C)c3ccccc3)C(=O)NC2=O)c1 [SB-334865],0,7,0,22,0,0,0,7,9,0
COc1ccc(-c2cc3c(C)nc(N)nc3n([C@H]3CC[C@H](OCCO)CC3)c2=O)cn1,0,0,0,0,0,8,0,0,1,25
Nc1n[nH]c2nnc(-c3ccccc3)c(-c3ccccc3)c12 [GW554060],0,0,9,25,0,0,0,35,0,0
Nc1ncnc2c1ncn2-c1ccc(Cl)cc1 [AH2635],0,13,0,3,0,0,0,0,31,0

SMILES,%Inh [1] [%],%Inh [2] [%],%Inh [3] [%],%Inh [4] [%],%Inh [5] [%],%Inh [6] [%],%Inh [7] [%],%Inh [8] [%],%Inh [9] [%],%Inh [10] [%]
COc1cc(OC)cc(-c2cc3cnc(N)nc3nc2NC(=O)NC(C)(C)C)c1,47,0,0,0,0,0,0,0,0,0
Cc1nnc(-c2ccc(C)c(-c3ccc(C(=O)O)cc3)c2)o1 [GW608005],35,0,7,0,0,0,0,1,0,0
CCS(=O)(=O)c1ccc(OC)c(Nc2ncc(-c3ccc(F)cc3)o2)c1.Cl [GW591947],30,0,0,1,12,0,0,11,48,0
CCCNC(=O)Nc1ccc(Oc2ncnc3ccn(C)c23)cc1,25,0,10,11,0,0,32,0,0,41
Cc1nn2c(=O)cc(N3CCOCC3)nc2n1Cc1cccc(Cl)c1Cl [GSK2342769],19,0,0,0,0,0,0,10,8,0
Cc1cccc(-c2cc(-c3c[nH]nc3-c3ccccn3)ccn2)c1 [GW679395],3,0,0,21,0,0,64,30,16,64
Nc1nc(N)c2nc(-c3ccccc3)[nH]c2n1 [SKF-12778],37,0,22,1,19,5,0,11,43,0
Nc1ncnc2c1ncn2-c1cccc(F)c1 [SKF-97560],16,0,0,6,6,0,4,0,25,5
Cc1nc(N(C)[C@H]2CN(C(=O)CC#N)CC[C@H]2C)c2cc[nH]c2n1,26,0,1,0,0,0,0,0,0,0
CCC(=O)c1c(-c2ccccc2)c2cc(Cl)ccc2c(=O)n1Cc1ccc(C(=O)O)cc1,0,10,0,0,0,0,0,23,0,49
COc1cc(Nc2nccc(N3CCC(NC(=O)C4COc5ccccc5O4)C3)n2)cc(OC)c1OC (centres unmarked) [GSK1379761],65,70,0,70,4,13,40,0,44,0
COc1cccc(C2=C(Nc3cccc(C(=O)O)c3)C(=O)NC2=O)c1 [SB-390770],8,24,11,8,2,12,4,0,30,3
CCC(=O)c1c(-c2ccccc2)c2cc(Cl)ccc2c(=O)n1Cc1cc(S(C)(=O)=O)n(CC(F)F)n1,0,2,0,0,0,0,0,0,0,31
CCn1c(-c2ccoc2)nc2cnccc21 [SB-733887],41,18,0,1,0,0,0,0,26,0
COC(=O)c1c(-c2ccccc2)c2cc(C)ccc2c(=O)n1Cc1ccccc1,0,0,0,19,0,0,1,0,0,12
Cc1nnc(-c2ccc3ncn(-c4ccc(S(C)=O)cc4)c3c2)o1 (centres unmarked),0,0,0,29,0,0,22,0,0,2
COc1ccc(-c2cc3c(C)nc(N)nc3n([C@H]3CC[C@H](O)CC3)c2=O)cn1,21,0,0,0,0,0,0,0,0,0

# Reference: PMC5540273 (PLoS ONE, 2017)
